Experiment [1] has as its system Plasmodium falciparum Sir2 (PF13_0152, Sir2A). The experiment can be described thus: Plasmodium falciparum Sir2A binding compounds – biochemical, small-molecule microarray, 635 nm fluorescence, primary screen (AID 1098).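 Note: score merges spot fluorescence intensity with its signal-to-noise ratio.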 The following applies: fluorescence 635 nm, higher = more signal.
Experiment [2] in a line: probe aDKK1 binding to arrayed compounds – biochemical, biotinylated probe, 635/667 nm fluorescence, primary screen (AID 1099).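 Note: score merges 667nm spot fluorescence with signal to noise across triplicate slides.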 To be noted: small-molecule microarray, higher = more signal.
Experiment [3] in a line: probe aCHRDL2 binding to arrayed compounds – biochemical, biotinylated probe, 635/667 nm fluorescence, primary screen (AID 1100). The following applies: small-molecule microarray, higher = more signal.
Experiment [4] in a line: change in splice reporter luminescence, either direction, cell-based, HEK293, spliceosome inhibition project, primary screen (AID 1101).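 Note: HEK293 cells carrying a splicing-competent luciferase reporter gene; test concentration not given here.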 To be noted: HEK293 splicing luciferase reporter, 24 h, higher = more signal, called active from +8 up or from −8 down. In general terms: Reporter assays use an easily measured gene product as a stand-in for the process of interest.
Experiment [5] concerns the target Fibroblast growth factor 10 (Homo sapiens) (UniProt O15520). The experiment can be described thus: compounds binding fibroblast growth factor 10 – biochemical, small-molecule microarray, 635 nm fluorescence, primary screen (AID 1102). The following applies: FGF10 binding, fluorescence 635 nm, higher = more signal.
In experiment [6] the test system is glycogen synthase kinase-3 (GSK3A per assay name; protocol says GSK3B). The experiment can be described thus: compounds binding glycogen synthase kinase-3 – biochemical, small-molecule microarray, 635 nm fluorescence, GSK3A, primary screen (AID 1103). Note: the record names both GSK3A and GSK3B. To be noted: fluorescence 635 nm, higher = more signal.
Experiment [7] deals with Epidermal growth factor receptor (Homo sapiens) (UniProt P00533). The experiment in a line: compounds binding epidermal growth factor receptor – biochemical, small-molecule microarray, 635 nm fluorescence, primary screen (AID 1104).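 Note: score merges 667 nm emission intensity with spot signal to noise over triplicate slides.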 To be noted: EGFR binding, higher = more signal.
Epidermal growth factor receptor (Homo sapiens), sequence (P00533 whole entry, looked up): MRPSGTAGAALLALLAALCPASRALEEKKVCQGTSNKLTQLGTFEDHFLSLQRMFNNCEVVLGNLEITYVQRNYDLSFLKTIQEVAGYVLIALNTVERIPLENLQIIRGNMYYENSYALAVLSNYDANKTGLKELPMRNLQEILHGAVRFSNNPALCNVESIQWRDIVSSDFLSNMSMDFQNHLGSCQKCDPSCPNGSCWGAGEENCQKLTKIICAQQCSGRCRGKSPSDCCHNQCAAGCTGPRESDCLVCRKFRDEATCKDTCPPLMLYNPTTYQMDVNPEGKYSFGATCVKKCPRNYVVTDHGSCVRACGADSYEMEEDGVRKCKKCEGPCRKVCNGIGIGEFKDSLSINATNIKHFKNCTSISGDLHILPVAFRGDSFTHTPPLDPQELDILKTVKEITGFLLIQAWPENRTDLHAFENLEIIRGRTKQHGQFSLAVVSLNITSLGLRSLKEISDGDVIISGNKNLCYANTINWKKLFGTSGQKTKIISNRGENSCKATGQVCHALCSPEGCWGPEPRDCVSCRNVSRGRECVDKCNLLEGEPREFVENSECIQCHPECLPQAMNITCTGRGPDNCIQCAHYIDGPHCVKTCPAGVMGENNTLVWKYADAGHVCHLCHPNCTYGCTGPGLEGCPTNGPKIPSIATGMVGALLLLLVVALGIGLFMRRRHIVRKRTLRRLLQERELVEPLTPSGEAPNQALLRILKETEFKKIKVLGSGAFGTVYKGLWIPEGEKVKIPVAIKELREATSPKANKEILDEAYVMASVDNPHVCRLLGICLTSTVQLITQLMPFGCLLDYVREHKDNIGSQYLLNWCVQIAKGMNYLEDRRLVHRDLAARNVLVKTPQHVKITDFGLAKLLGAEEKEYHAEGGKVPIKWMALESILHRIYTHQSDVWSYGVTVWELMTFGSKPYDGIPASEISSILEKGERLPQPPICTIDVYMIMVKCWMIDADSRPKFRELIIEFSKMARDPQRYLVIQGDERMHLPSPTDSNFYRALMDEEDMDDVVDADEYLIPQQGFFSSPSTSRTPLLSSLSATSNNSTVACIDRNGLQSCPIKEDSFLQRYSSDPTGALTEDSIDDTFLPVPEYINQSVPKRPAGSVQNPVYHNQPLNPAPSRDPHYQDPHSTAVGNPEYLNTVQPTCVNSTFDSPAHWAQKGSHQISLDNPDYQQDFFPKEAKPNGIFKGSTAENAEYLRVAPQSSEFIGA
For experiment [8], the target named is Follistatin-related protein 3 (Homo sapiens) (UniProt O95633). The experiment in a line: compounds binding follistatin-related protein 3 – biochemical, small-molecule microarray, 635 nm fluorescence, primary screen (AID 1105).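 Note: score merges emission near 667 nm and signal to noise per printed spot across three slides.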 The following applies: FSTL3 binding, higher = more signal.
Follistatin-related protein 3 (Homo sapiens), sequence (O95633 whole entry, looked up): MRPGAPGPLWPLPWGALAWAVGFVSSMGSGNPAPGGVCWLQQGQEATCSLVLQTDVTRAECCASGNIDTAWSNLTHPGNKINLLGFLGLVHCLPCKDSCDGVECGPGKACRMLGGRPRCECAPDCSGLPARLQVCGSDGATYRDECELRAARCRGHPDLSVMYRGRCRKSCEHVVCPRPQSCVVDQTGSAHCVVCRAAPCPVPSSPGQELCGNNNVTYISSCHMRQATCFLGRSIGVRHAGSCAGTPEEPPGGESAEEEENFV
Experiment [9] deals with Dickkopf-related protein 1 (Homo sapiens) (UniProt O94907). The experiment in a line: small molecules binding DKK1 protein – biochemical, small-molecule microarray, 635 nm fluorescence scan, primary screen (AID 1106).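 Note: score merges emission near 667 nm with signal to noise over three replicate slides.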 To be noted: higher = more signal.
Dickkopf-related protein 1 (Homo sapiens), sequence (O94907 whole entry, looked up): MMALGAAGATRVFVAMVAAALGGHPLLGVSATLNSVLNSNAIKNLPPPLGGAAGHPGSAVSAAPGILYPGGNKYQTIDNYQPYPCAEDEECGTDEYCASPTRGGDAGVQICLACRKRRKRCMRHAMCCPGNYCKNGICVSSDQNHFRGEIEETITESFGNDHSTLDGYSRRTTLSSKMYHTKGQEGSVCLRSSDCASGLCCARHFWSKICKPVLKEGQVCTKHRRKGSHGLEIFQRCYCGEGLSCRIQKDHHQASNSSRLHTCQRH
For experiment [10], the system named is Inhibin beta A chain (activin A). The experiment in a line: small molecules binding activin A – biochemical, small-molecule microarray, 635 nm fluorescence scan, primary screen (AID 1107).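 Note: mouse activin A protein probed at 4.33 µg/mL on printed slides; score merges bound-protein fluorescence near 667 nm with spot signal-to-noise.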 The following applies: INHBA, higher = more signal.
Experiment [11] concerns Human papillomavirus type 1a protein E7 (residues 44-93). The experiment can be described thus: small molecules binding HPV E7 44-93 – biochemical, small-molecule microarray, residues 44-93, 635 nm fluorescence, primary screen (AID 1108).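 Note: E7 fragment applied at 1 µg/mL in TBST for 1 h at 4 C; score combines spot fluorescence with its signal to noise ratio.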 To be noted: fluorescence 635 nm, higher = more signal.
Experiment [12] in a line: hepatitis C replication reporter changes, two-sided – Huh7 cells, luciferase reporter, HCV replication inhibitor project, primary screen (AID 1109).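 Note: huh7 hepatoma cells harbouring a luciferase neomycin HCV replicon reporter; luciferase luminescence as measure of HCV replicon replication; test concentration not given here.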 The following applies: Huh7 HCV replicon luciferase reporter, 48 h; higher = more signal.
Experiment [13] concerns the target Left-right determination factor 2 (Homo sapiens) (UniProt O00292). The experiment in a line: small molecules binding LEFTY2 protein – biochemical, small-molecule microarray, 635 nm fluorescence scan, primary screen (AID 1110). The following applies: higher = more signal.
The target of experiment [14] is Calmodulin-1 (Homo sapiens) (UniProt P0DP23). The experiment can be described thus: small molecules binding calmodulin-1 with EGTA – biochemical, small-molecule microarray, Cy5-labelled CALM1, profiling panel (AID 1111).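 Note: labelled calmodulin applied in Tris saline Tween buffer holding calcium plus EGTA and DTT.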 The following applies: Cy5-CALM1 binding fluorescence, higher = more signal.
The target is the same in experiment [15]. The experiment can be described thus: small molecules binding Ca-loaded calmodulin-1 – biochemical, small-molecule microarray, Cy5-labelled CALM1, plus calcium, artefact control for SMM control-protein annotation, profiling panel (AID 1112).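 Note: score merges spot fluorescence with signal to noise from triplicate slides.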 To be noted: Cy5-CALM1 binding fluorescence, higher = more signal.
The nature of experiment [16]: probe aWnt5a binding to arrayed compounds – biochemical, biotinylated probe, 635/667 nm fluorescence, primary screen (AID 1113).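 Note: score merges 667 nm fluorescence intensity with signal-to-noise per printed feature.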 The following applies: small-molecule microarray, higher = more signal.
Experiment [17] in a line: probe aShh binding to arrayed compounds – biochemical, biotinylated probe, 635/667 nm fluorescence, primary screen (AID 1114).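 Note: probe is biotin-labelled aShh protein from a stem cell growth factor screen; measures binding of labelled protein to compounds printed on the slide; score merges feature fluorescence at 667 nm with signal-to-noise.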 The following applies: small-molecule microarray, higher = more signal.
Experiment [18] is described as follows: probe aNog binding to arrayed compounds – biochemical, biotinylated probe, 635/667 nm fluorescence, primary screen (AID 1115).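 Note: probe is biotinylated aNog protein used at 0.15 µg/mL for 1 h at 4 C; z-score combines 667 nm fluorescence of each spot with its signal to noise.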 To be noted: small-molecule microarray, higher = more signal.
In experiment [19] the target is Torsin-1A-interacting protein 1 (Homo sapiens) (UniProt Q5JTV8). The experiment can be described thus: compound microarray binding of lysate hLAP1 – cell lysate, small-molecule microarray, COS7 lysate, 635/667 nm fluorescence, primary screen (AID 1116). To be noted: 635 nm fluorescence, higher = more signal.
Torsin-1A-interacting protein 1 (Homo sapiens), sequence (Q5JTV8 whole entry, looked up): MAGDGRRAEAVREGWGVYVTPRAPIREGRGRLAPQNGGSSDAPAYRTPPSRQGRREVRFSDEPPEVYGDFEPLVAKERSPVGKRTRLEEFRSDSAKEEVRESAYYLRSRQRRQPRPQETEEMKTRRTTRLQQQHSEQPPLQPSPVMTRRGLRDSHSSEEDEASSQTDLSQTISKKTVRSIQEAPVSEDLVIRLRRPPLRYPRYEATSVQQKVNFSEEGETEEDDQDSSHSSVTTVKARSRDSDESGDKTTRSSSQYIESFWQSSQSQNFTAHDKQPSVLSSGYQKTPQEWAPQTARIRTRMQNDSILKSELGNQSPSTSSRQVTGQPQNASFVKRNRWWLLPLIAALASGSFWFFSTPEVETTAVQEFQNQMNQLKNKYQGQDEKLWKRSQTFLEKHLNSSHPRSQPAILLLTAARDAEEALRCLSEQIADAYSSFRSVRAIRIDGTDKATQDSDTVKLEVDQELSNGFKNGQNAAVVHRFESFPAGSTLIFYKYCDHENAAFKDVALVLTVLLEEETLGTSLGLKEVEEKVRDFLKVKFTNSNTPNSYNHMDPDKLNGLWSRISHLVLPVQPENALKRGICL
Experiment [20] addresses Alpha-bungarotoxin (Bungarus multicinctus) (UniProt P60615). The experiment can be described thus: compounds binding labelled alpha-BTX control protein – biochemical, small-molecule microarray, Alexa647 label, 635/667 nm fluorescence, artefact control for SMM control protein annotation, profiling panel (AID 1117). To be noted: alpha-BTX-A647 binding fluorescence, higher = more signal.

Each structure is given as a SMILES string. Active and inactive are the calls of the source.

Fibroblast growth factor 10 (Homo sapiens), sequence (O15520 whole entry, looked up): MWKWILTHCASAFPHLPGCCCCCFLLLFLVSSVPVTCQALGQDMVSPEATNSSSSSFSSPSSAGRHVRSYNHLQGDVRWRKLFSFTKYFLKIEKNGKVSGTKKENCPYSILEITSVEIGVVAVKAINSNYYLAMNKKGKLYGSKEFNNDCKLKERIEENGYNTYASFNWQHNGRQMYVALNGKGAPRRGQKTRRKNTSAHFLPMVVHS
Left-right determination factor 2 (Homo sapiens), sequence (O00292 whole entry, looked up): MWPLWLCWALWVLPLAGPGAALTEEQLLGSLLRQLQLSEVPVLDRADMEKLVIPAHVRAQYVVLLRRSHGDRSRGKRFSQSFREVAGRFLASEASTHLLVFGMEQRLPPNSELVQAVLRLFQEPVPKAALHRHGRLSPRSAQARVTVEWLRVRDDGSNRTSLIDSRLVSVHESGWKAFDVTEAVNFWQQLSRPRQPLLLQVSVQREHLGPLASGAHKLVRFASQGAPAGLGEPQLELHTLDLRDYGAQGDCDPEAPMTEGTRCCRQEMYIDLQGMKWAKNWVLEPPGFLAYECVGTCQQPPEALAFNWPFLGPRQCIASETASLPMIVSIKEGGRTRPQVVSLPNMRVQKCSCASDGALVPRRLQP
Alpha-bungarotoxin (Bungarus multicinctus), sequence (P60615 whole entry, looked up): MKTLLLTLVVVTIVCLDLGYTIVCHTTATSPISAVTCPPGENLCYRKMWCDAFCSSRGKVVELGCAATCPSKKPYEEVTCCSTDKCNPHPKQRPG

`CC(C)=CCN[C@H](CO)c1ccccc1`: the composite z-score is 0.38 in [1]; -0.274 in [2]; -0.235 in [3]; 0.795 in experiment [5]; -0.366 in experiment [6]; 0.149 in experiment [7]. Moreover, the composite z-score in experiment [8] is 0.576; in [9] it was 0.749; in experiment [10], 1.01; in experiment [11], 0.318; in experiment [13], 0.422; in experiment [14], -0.644. Further, the composite z-score in [15] was -0.881; in experiment [16], -0.13; in experiment [17] it was 0.0048; in [18], -0.278; in experiment [19] it was 0.157; in experiment [20] it was 0.189. The z-score was -0.795 (inactive) in experiment [4] and -1.76 in experiment [12].

Consider `COc1ccc(-c2cc3c(c(-c4ccc(Oc5ccccc5)cc4)n2)[Si](C(C)C)(C(C)C)OC3)cn1`, for which the composite z-score in experiment [1] was -0.207; in [2], -0.242; in experiment [3], -0.262; in experiment [5] it was -0.0354; in experiment [6] it was -0.175; in experiment [7] it was -0.0425. The composite z-score in [8] is 0.148; in experiment [9], 0.0989; in experiment [10] it was 0.365; in [11] it was -0.419; in [13], -0.123; in experiment [14], -0.266. In addition, the composite z-score in experiment [15] is 0.211; in experiment [16] it was -0.206; in experiment [17] it was -0.0553; in experiment [18], -0.224; in [19], -0.286; in experiment [20], 0.199. Also, the z-score in [4] is 0.00906 (inactive); in experiment [12], -1.15.

For `NCCCCCCNC(=O)[C@@H]1C[C@@H]2C(=O)NCC(=O)N2[C@@H]1c1ccc(O)cc1`, the composite z-score in experiment [1] was 1.45; in [2], -0.0828; in [3], -0.0743; in experiment [5], 1.05; in [6], 1.3; in experiment [7], 0.574. For the same molecule, the composite z-score is 1.3 in experiment [8]; 1.6 in [9]; 0.802 in experiment [10]; 1.29 in experiment [11]; 1.14 in experiment [13]; 0.584 in experiment [14]. The composite z-score was -0.0301 in experiment [15]; -0.142 in experiment [16]; 0.0469 in experiment [17]; -0.566 in [18]; 0.715 in experiment [19]; 1.41 in [20]. Also, the z-score in experiment [4] was -0.481 (inactive); in [12] it was 0.279.

Consider `C=C[C@H](OC)[C@@H](OC(=O)Nc1ccc(OC)cc1)c1ccc(O)c(F)c1`, for which the composite z-score in [1] is 0.68; in experiment [2], -0.446; in [3], 0.3; in experiment [5], -0.0655; in experiment [6], -0.499; in experiment [7], -1.49. For the same molecule, the composite z-score is -1.19 in experiment [8]; -1.16 in experiment [9]; -0.25 in [10]; 0.625 in experiment [11]; -0.644 in experiment [13]; -1.25 in experiment [14]. For the same molecule, the composite z-score in experiment [15] is -1.39; in [16], -0.28; in experiment [17], 0.0952; in [18], -0.478; in experiment [19] it was 1.14; in experiment [20], -1.56. The z-score in [4] is -1.27 (inactive); in experiment [12], -0.276.

Take `O=C(c1ccccc1)N1C(=O)[C@@]2(Cc3ccccc31)N=C(c1ccc(OCCCO)cc1)O[C@H]2c1ccccc1`: the composite z-score in experiment [1] was found to be 1.64; in experiment [2], 1; in [3], 0.965; in experiment [5], 1.06; in [6] it was 1.33; in experiment [7], 0.782. Moreover, the composite z-score in experiment [8] came to 1.22; in experiment [9], 0.973; in [10], 0.992; in experiment [11], 1.03; in experiment [13], 0.643; in experiment [14], 0.661. Also, the composite z-score is -0.502 in experiment [15]; 0.0919 in experiment [16]; -0.369 in experiment [17]; 1.57 in [18]; 1.61 in experiment [19]; 0.902 in [20]. Also, the z-score in [4] is -0.663 (inactive); in experiment [12], -2.77.

Consider `COC(=O)[C@H](Cc1ccccc1)N[C@@H](/C=C/C1CC1)[C@H](O)Cc1ccccc1`, for which the composite z-score in [1] is 1.02; in experiment [2], -0.157; in [3], 0.442; in [5], -0.865; in experiment [6], -0.637; in [7] it was -0.463. Besides, the composite z-score in experiment [8] was -0.862; in experiment [9], -0.429; in experiment [10], 0.437; in [11], -0.431; in experiment [13], -0.517; in experiment [14] it was 0.125. For the same molecule, the composite z-score in [15] is -0.736; in [16], 0.454; in experiment [17], -0.309; in experiment [18], -0.349; in [19], 0.729; in [20] it was 0.342. Moreover, the z-score in experiment [4] was 0.488 (inactive); in experiment [12], -0.95.

As to `CC(C)[Si]1(C(C)C)O[C@@H](c2ccccc2)c2cc(-c3ccc(-c4ccc(Cl)c(Cl)c4)o3)nc(-c3ccccc3)c21`, the composite z-score was 0.735 in experiment [1]; 0.0699 in experiment [2]; 0.234 in [3]; 0.353 in experiment [5]; -0.514 in experiment [6]; 0.0831 in [7]. The composite z-score was 0.0331 in experiment [8]; -0.172 in experiment [9]; 0.756 in experiment [10]; -0.342 in experiment [11]; -0.115 in experiment [13]; 0.487 in experiment [14]. In addition, the composite z-score was 0.0017 in experiment [15]; -0.137 in [16]; -0.138 in experiment [17]; 0.15 in experiment [18]; -0.101 in [19]; 0.575 in experiment [20]. The z-score in [4] was 0.115 (inactive); in experiment [12] it was -1.55.

Regarding `CN1C(=O)C2C=CC(C(O)c3ccccc3)N(N(c3ccccc3)c3ccccc3)C2C1=O` (stereo not given), the composite z-score in [1] was 1.59; in experiment [2], 0.629; in [3], 0.632; in [5], -0.113; in experiment [6], -0.372; in [7], 0.142. Moreover, the composite z-score was 0.455 in experiment [8]; 0.254 in experiment [9]; 1.07 in experiment [10]; -0.364 in experiment [11]; 0.618 in experiment [13]; -0.315 in [14]. Also, the composite z-score in experiment [15] was -0.717; in experiment [16], 0.0181; in [17], -0.0904; in [18], 0.235; in experiment [19], 0.911; in [20], 0.514. For the same molecule, the values for the z-score in [4] and in experiment [12] were 0.597 (inactive) and -0.442, respectively.

The values are drawn from PubChem BioAssay.
